Among the data in PubChem BioAssay (EPA / NIEHS) are outcome and AC50 values, retold here.

The source made the active and inactive calls. The calls were made as follows: active = hit-call score of the fitted dose curve at least 0.9, where 1 is the maximum; inactive = score below 0.9.

The AC50 is the concentration giving half of the maximal activity seen.

Assay [1] in a line: ATG_GLI_CIS: Attagene CIS-FACTORIAL HepG2 Assay for human Zinc Finger Protein GLI1 (AID 2282945). Particulars: HepG2, Attagene cis-factorial reporter mRNA, GLI element; actives raise or lower the signal. An outline of the steps: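 Transiently transfected HepG2 cells report endogenous transcription factor activity via cis-element-driven reporter units. After 24 h compound exposure, reporter mRNA was measured by RT-PCR with capillary electrophoresis; bidirectional fitting against DMSO baseline.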

Assay [2] has as its target Bile acid receptor (Homo sapiens) (UniProt Q96RI1). The assay is described as follows: ATG_IR1_CIS: Attagene CIS-FACTORIAL HepG2 Assay for human Nuclear Receptor Subfamily 1 Group H Member 4 (NR1H4), IR1 submotif (AID 2282946). The settings on record: IR1 reporter transcription, actives raise or lower the signal. An outline of the steps:
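Fluorescence of capillary-separated, HpaI-digested RT-PCR reporter products gave IR1-element mRNA induction in HepG2 cells 24 h after dosing. Endogenous transcription factors drove the cis-regulated reporters; activity was fitted bidirectionally against DMSO.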

A short description of assay [3]: ATG_GRE_CIS: Attagene CIS-FACTORIAL HepG2 Assay for human Glucocorticoid Response Elements (GRE) (AID 2282947). The settings on record: HepG2 GRE cis-reporter, Attagene multiplex mRNA; actives raise or lower the signal. An outline of the steps: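 Fluorescence intensity of reporter-specific cDNA fragments, separated by capillary electrophoresis, provides the signal. Constructs carry cis-regulating promoters in transiently transfected HepG2 liver cells; 24 h incubation; fitting is bidirectional against DMSO.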

The nature of assay [4]: ATG_ISRE_CIS: Attagene CIS-FACTORIAL HepG2 Assay for human Interferon Regulatory Factor 1 (IRF1) binding to an Interferon-Stimulated Response Element (ISRE) (AID 2282948). Particulars: HepG2 ISRE cis-reporter (Attagene), mRNA transcription readout; actives raise or lower the signal. An outline of the steps: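 Read-out: fluorescent RT-PCR products resolved by capillary electrophoresis, reporting endogenous transcription factor activity via ISRE-driven reporter mRNA in transfected HepG2 cells dosed for 24 h; gain or loss fitted relative to DMSO.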

Assay [5] in a line: ATG_M_32_CIS: Attagene CIS-FACTORIAL HepG2 Assay for M32 Transcription Factor (Internal Marker) (AID 2282949).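 Also: background control marker of the multiplexed CIS panel rather than a real target.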 Particulars: HepG2 Attagene cis-factorial M32 reporter, mRNA; actives raise or lower the signal. An outline of the steps:
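HepG2 transfectants (cis-regulated reporter transcription units) dosed 24 h. Reporter mRNA by RT-PCR plus CE, analysed as gain or loss relative to DMSO.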

Assay [6] is described as follows: ATG_M_06_CIS: Attagene CIS-FACTORIAL HepG2 Assay for M06 Transcription Factor (Internal Marker) (AID 2282950). The settings on record: HepG2 Attagene CIS-FACTORIAL M06 internal marker reporter; actives raise or lower the signal. An outline of the steps:
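Fluorescence-labelled RT-PCR products from cis-promoter reporter units, cut with HpaI and resolved by capillary electrophoresis, give the signal. Cells are human HepG2, dosed for 24 h. Serves as background control, fitted relative to DMSO.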

In assay [7] the target is Hypoxia-inducible factor 1-alpha (Homo sapiens) (UniProt Q16665). Nature of the assay: ATG_HIF1a_CIS: Attagene CIS-FACTORIAL HepG2 Assay for human Hypoxia Inducible Factor 1 (HIF1A) (AID 2282951). The settings on record: HepG2 Attagene cis-factorial HIF1a reporter transcription; actives raise or lower the signal. An outline of the steps: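 Activity is fitted in both directions relative to DMSO. Reporter transcripts are read by RT-PCR, fluorescent primer extension and capillary electrophoresis after 24 h chemical treatment. The cells are HepG2 carrying transiently transfected cis-element-driven reporter units responding to endogenous factors.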
Hypoxia-inducible factor 1-alpha (Homo sapiens), sequence (Q16665 whole entry, looked up): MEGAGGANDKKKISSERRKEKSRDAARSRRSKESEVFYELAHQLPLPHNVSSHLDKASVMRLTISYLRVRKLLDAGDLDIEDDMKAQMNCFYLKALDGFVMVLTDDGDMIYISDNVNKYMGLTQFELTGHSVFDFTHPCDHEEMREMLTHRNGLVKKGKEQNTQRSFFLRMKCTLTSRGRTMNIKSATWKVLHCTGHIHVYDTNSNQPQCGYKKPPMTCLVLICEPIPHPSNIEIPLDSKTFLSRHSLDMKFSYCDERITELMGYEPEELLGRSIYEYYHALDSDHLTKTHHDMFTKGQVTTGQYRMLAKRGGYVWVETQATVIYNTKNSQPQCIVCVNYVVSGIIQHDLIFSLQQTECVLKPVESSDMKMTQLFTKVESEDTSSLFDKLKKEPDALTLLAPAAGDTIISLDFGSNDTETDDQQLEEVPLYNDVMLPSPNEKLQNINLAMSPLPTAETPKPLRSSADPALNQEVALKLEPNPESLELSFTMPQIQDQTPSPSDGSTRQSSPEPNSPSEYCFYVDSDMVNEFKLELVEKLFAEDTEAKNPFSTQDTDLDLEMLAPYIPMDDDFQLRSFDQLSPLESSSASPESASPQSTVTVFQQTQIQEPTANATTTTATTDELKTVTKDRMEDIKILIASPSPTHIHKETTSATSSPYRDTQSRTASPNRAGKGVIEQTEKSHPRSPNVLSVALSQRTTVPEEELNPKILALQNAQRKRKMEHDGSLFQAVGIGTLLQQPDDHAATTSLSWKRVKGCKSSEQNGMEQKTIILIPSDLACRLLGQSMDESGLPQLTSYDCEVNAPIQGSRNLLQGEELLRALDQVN

The target of assay [8] is Hepatocyte nuclear factor 6 (Homo sapiens) (UniProt Q9UBC0). The assay is described as follows: ATG_HNF6_CIS: Attagene CIS-FACTORIAL HepG2 Assay for human Hepatocyte Nuclear Factor 6 (HNF6) (AID 2282952). Particulars: HepG2 Attagene cis-factorial HNF6 reporter transcription; actives raise or lower the signal. An outline of the steps: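 First, HepG2 cells were transfected with the multiplexed cis reporter library and dosed with chemical for 24 h. Next, RNA was reverse-transcribed, PCR-amplified and fluorescently labelled. Finally, HpaI-digested fragments were read by capillary electrophoresis.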
Hepatocyte nuclear factor 6 (Homo sapiens), sequence (Q9UBC0 whole entry, looked up, the tested form may be a part): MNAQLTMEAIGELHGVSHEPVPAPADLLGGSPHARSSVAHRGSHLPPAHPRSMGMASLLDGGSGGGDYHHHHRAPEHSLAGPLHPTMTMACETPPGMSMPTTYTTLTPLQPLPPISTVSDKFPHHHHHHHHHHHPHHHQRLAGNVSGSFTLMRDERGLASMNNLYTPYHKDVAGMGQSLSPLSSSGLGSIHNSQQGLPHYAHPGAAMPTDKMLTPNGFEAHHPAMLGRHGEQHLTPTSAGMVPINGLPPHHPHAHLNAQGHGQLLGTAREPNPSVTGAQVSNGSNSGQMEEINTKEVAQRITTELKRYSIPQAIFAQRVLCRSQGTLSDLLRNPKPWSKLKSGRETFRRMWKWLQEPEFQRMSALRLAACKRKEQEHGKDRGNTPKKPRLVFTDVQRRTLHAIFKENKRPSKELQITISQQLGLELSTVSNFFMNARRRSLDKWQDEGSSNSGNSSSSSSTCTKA

Assay [9] concerns the target Heat shock factor protein 1 (Homo sapiens) (UniProt Q00613). The assay is described as follows: ATG_HSE_CIS: Attagene CIS-FACTORIAL HepG2 Assay for human Heat Shock Transcription Factor 1 (HSE) (AID 2282953). Particulars: HepG2 HSE cis-reporter, Attagene RNA transcription; actives raise or lower the signal. An outline of the steps:
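After a 24 h incubation with test chemical, transfected HepG2 cells were harvested for RNA; reporter transcripts were measured by RT-PCR and capillary electrophoresis. Values reflect gain or loss of signal relative to DMSO.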

Assay [10] is described as follows: ATG_MRE_CIS: Attagene CIS-FACTORIAL HepG2 Assay for human Metal Responsive Element (MRE) (AID 2282954). The settings on record: HepG2 MRE cis-reporter transcription, Attagene multiplex; actives raise or lower the signal. An outline of the steps: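 Measured here is mRNA induction from an MRE cis-element reporter in HepG2 after 24 h, quantified by fluorescence of labelled RT-PCR products on capillary electrophoresis; gain- and loss-of-signal fits use DMSO as baseline.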

Heat shock factor protein 1 (Homo sapiens), sequence (Q00613 whole entry, looked up): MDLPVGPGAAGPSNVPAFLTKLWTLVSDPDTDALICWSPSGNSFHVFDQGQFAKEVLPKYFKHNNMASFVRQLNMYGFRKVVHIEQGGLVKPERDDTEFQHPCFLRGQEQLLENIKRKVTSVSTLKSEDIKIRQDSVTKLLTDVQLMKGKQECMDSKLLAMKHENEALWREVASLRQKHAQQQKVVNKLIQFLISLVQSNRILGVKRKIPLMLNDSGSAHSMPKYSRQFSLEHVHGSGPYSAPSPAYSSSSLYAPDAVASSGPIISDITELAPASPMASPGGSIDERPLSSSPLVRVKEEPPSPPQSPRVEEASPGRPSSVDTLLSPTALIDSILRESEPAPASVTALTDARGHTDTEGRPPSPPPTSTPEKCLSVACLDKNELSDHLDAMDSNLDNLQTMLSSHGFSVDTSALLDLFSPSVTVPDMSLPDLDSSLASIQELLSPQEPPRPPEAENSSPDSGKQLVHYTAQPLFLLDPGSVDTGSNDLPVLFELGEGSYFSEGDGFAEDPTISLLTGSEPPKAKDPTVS
Bile acid receptor (Homo sapiens), sequence (Q96RI1 whole entry, looked up): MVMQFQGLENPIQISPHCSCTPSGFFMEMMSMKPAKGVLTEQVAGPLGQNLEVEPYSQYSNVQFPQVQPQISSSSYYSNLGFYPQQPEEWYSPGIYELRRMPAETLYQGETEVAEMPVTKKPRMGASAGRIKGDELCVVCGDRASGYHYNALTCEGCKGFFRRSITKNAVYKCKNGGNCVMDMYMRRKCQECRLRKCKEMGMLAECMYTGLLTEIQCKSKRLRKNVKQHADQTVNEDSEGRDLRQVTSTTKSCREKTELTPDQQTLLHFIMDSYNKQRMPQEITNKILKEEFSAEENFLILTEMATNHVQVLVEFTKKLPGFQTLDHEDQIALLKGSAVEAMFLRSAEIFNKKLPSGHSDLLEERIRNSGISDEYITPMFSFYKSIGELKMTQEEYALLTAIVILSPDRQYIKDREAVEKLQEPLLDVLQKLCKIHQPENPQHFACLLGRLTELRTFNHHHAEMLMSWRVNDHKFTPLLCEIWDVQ

As for `CCC(C)C(=O)OC` (stereo not given), the compound was classed as inactive in assay [1], in assay [2], in [3], in assay [4], in assay [5] and in assay [6]. Besides, the compound was classed as inactive in assay [7], in assay [8], in [9] and in assay [10].

For `N#Cc1ccc(C(c2ccc(C#N)cc2)n2cncn2)cc1`, the call in assay [1], in assay [2], in assay [3], in [4], in assay [5] and in assay [6] was inactive. Moreover, the outcome in assay [7], in assay [8], in assay [9] and in assay [10] was inactive.

`CC/C=C\C/C=C\C/C=C\CCCCCCCC(=O)OC`: the outcome in [1], in [3], in assay [4], in [5], in assay [6] and in assay [8] was inactive. Further, the call in assay [10] was inactive. For the same compound, the values for the AC50 in assay [2], in assay [7] and in assay [9] were 25.7 µM (active), 34 µM (active) and 74.9 µM (active), respectively.

As to `Oc1c(Cl)cc(Cl)c(Cl)c1Cl`, the compound was called inactive in [1], in [2], in [3], in [4], in assay [5] and in assay [6]. The compound was classed as inactive in assay [7] and in [9]. Moreover, the AC50 in assay [8] is 51.7 µM (active); in assay [10], 70.8 µM (active).

In the case of `CC1CCC(=O)C1=O` (stereo not given), the compound was called inactive in assay [1], in assay [2], in [3], in assay [4], in [5] and in assay [6]. Moreover, the compound was classed as inactive in assay [7], in assay [8], in assay [9] and in assay [10].

As to `CC(=O)OC1CCCCC1`, the outcome in [1], in assay [2], in [3], in assay [4], in [5] and in [6] was inactive. For the same compound, the outcome in assay [7], in assay [8], in assay [9] and in assay [10] was inactive.

As to `CCCCCCOc1ccc(N)cc1`, the result in assay [1], in [2], in assay [3], in assay [4], in assay [5] and in assay [6] was inactive. Also, the compound was called inactive in assay [7], in [8], in assay [9] and in [10].

Consider `CC(C)(CO)COC(=O)C(C)(C)CO`, for which the result in assay [1], in [2], in assay [3], in assay [4], in [5] and in assay [6] was inactive. Also, the result in assay [7], in assay [8], in assay [9] and in [10] was inactive.

Take `[Cl][Sc]([Cl])[Cl]`: the outcome in [1], in assay [2], in assay [3], in assay [4], in assay [5] and in assay [6] was inactive. Besides, the result in assay [7], in [8], in assay [9] and in [10] was inactive.

With `CCN1CN(CC)CN(CC)C1`, the AC50 in [1] was 141 µM (active); in [3], 97 µM (active); in assay [4] it was 146 µM (active); in [9] it was 174 µM (active); in assay [10] it was 166 µM (active). The compound was called inactive in assay [2], in assay [5], in assay [6], in assay [7] and in assay [8].

For the compound `CCCCNC(=S)NCCCC`, the compound was classed as inactive in [1], in assay [2], in [3], in [4], in [5] and in assay [6]. Moreover, the compound was called inactive in [7], in assay [8], in [9] and in assay [10].

Consider `CCCCC1C(=O)N(c2ccccc2)N(c2ccccc2)C1=O`, for which the call in assay [1], in assay [2], in [3], in [4], in [5] and in assay [6] was inactive. Besides, the compound was called inactive in assay [7], in assay [8], in assay [9] and in assay [10].

On to `COC(C=C(C)CCC=C(C)C)OC`, for which the compound was classed as inactive in assay [1], in assay [2], in assay [3], in assay [4], in assay [5] and in [6]. Further, the outcome in assay [7], in assay [8] and in assay [9] was inactive.

For `CCCCCCCOC(=O)c1ccc(O)cc1`, the half-maximal activity concentration (AC50) was 45.7 µM (active) in [1], 50.9 µM (active) in assay [2], 59.9 µM (active) in assay [7] and 52.6 µM (active) in assay [10]. For the same compound, the compound was called inactive in assay [3], in assay [4], in assay [5], in [6], in assay [8] and in [9].

Turning to `C=CC(=O)O[C@H]1C[C@@H]2CC[C@@]1(C)C2(C)C`, the AC50 is 186 µM (active) in assay [1], 150 µM (active) in [5] and 161 µM (active) in assay [9]. Also, the outcome in assay [2], in assay [3], in assay [4], in assay [6], in [7] and in [8] was inactive. Further, the call in assay [10] was inactive.

As for `O=C(O)C1CCC(C(=O)O)CC1` (stereo not given), the call in assay [1], in assay [2], in [3], in assay [4], in assay [5] and in [6] was inactive. The outcome in [7], in assay [8] and in [9] was inactive.

Regarding `CCCCNS(=O)(=O)c1ccccc1`, the result in [1], in [2], in assay [3], in [4], in assay [5] and in assay [6] was inactive. Also, the outcome in assay [7], in [8], in [9] and in [10] was inactive.

As for `CCCCCCCCCCCC(C)=O`, the concentration at half-maximal activity (AC50) in assay [1] was 166 µM (active); in assay [8], 123 µM (active). The call in assay [2], in [3], in assay [4], in assay [5], in assay [6] and in assay [7] was inactive. Moreover, the result in assay [9] was inactive.

Consider `CCCCCC1=CCCC1=O`, for which the outcome in [1], in assay [2], in assay [3], in assay [4], in assay [6] and in assay [7] was inactive. In addition, the compound was classed as inactive in assay [8], in [9] and in assay [10]. Moreover, the concentration at half-maximal activity (AC50) in assay [5] is 148 µM (active).

In the case of `CC12CCC(CC1)C(C)(C)O2`, the outcome in assay [1], in assay [2], in assay [3], in assay [4], in assay [5] and in [6] was inactive. The outcome in assay [7], in assay [8] and in [9] was inactive.

Consider `O=S(=O)(O)c1ccc(Nc2nc(Nc3ccc(C=Cc4ccc(Nc5nc(Nc6ccc(S(=O)(=O)O)cc6)nc(N(CCO)CCO)n5)cc4S(=O)(=O)O)c(S(=O)(=O)O)c3)nc(N(CCO)CCO)n2)cc1`, for which the call in assay [1], in assay [2], in [3], in assay [4], in [5] and in assay [6] was inactive. Moreover, the outcome in [7], in [8], in assay [9] and in [10] was inactive.

`c1ccc(-c2nc3ccccc3[nH]2)cc1`: the compound was classed as inactive in assay [1], in [2], in assay [3], in [4], in [5] and in [6]. Also, the compound was classed as inactive in [7], in assay [8], in assay [9] and in assay [10].

Regarding `O=C1CCCN1C1CCCCC1`, the outcome in [1], in assay [2], in assay [3], in [4], in assay [5] and in assay [6] was inactive. Besides, the outcome in assay [7], in [8] and in assay [9] was inactive.

Consider `CCOC(=O)[C@H](O)[C@@H](O)C(=O)OCC`, for which the result in assay [1], in assay [2], in assay [3], in assay [4], in assay [5] and in assay [6] was inactive. The compound was classed as inactive in assay [7], in assay [8], in assay [9] and in [10].

Consider `CCCCCCCC(=O)OCC(COC(=O)CCCCCCC)OC(=O)CCCCCCC`, for which the call in assay [1], in assay [2], in assay [3], in assay [4], in assay [5] and in assay [6] was inactive. The compound was called inactive in [7], in assay [8], in assay [9] and in [10].
